Most compounds without a hit are left out; they make up all but 2.4% or so of the library.
D2 ag-1: Beta-Arrestin HTS for Positive Allosteric Modulators of the Human D2 Dopamine Receptor: Agonists; DiscoveRx PathHunter D2 beta-arrestin, luminescence, 90 min; 100% = 57 uM dopamine signal; activation, % (test concentration not listed); D(2) dopamine receptor (Homo sapiens), P14416; actives 0.084% (n = 360,000); in the data active = activation above about 40%; inconclusive = between about 15% and that limit
Target sequence (P14416 whole entry, looked up): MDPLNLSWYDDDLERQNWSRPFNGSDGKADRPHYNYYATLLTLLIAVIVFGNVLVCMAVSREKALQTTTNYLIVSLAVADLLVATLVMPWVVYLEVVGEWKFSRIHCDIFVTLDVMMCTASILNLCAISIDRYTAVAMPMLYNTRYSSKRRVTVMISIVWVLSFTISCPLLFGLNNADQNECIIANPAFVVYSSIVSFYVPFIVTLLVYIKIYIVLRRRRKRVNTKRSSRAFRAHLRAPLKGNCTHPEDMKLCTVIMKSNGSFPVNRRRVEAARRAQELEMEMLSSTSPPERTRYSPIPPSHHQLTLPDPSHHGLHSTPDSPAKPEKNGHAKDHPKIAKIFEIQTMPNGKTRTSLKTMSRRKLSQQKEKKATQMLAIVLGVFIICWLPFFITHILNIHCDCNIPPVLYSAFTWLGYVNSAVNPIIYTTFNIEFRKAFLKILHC
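DiscoveRx PathHunter D2 beta-arrestin cells (2,100/well) attached overnight, then compound-stimulated 90 min at 37 C in HBSS/10 mM HEPES/0.1% Tween-20 buffer; beta-galactosidase complementation read by luminescence after 1 h at ambient temperature. Dopamine 57 uM final (EC100) as control.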
D2 PAM-1: HTS Assay for Positive Allosteric Modulators of the Human D2 Dopamine Receptor: Primary Screen for Potentiators | potentiation, % at 10 µM | AID 485347, 2010 | D(2) dopamine receptor (Homo sapiens), P14416 | actives 0.34% (n = 340,000) | HEK293 T-REx D2, calcium flux, EC20 dopamine potentiation;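 active = potentiation over 3 SD above the plate norm, cut at about 30% in these data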; also: 0% is about no effect
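Tetracycline-induced Hek293 Trex D2 cells, force-coupled to calcium, loaded with no-wash calcium dye. Compound added with 180 s kinetic read for agonism, then EC20 dopamine and a further 180 s read for potentiation.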
D2 PAM-2: Beta-Arrestin HTS for Positive Allosteric Modulators of the Human D2 Dopamine Receptor: Potentiators; D(2) dopamine receptor (Homo sapiens), P14416; AID 624464, 2012; potentiation, % (test concentration not listed); DiscoveRx D2 beta-arrestin cells, luminescence, 90 min; 100% = 57 uM dopamine signal; actives 0.23% (n = 360,000); in the data active = potentiation above about 50%; inconclusive = mostly about 30% to 49%
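D2 cells co-treated with compound plus 50 nM dopamine (EC20) for 90 min at 37 deg C to detect potentiation. Beta-arrestin recruitment was read as enzyme-fragment luminescence after 1 h at ambient temperature. Full response was set by 57 uM dopamine.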
D2 antag: HTS Assay for Allosteric Antagonists of the Human D2 Dopamine Receptor: Primary Screen for Antagonists. D(2) dopamine receptor (Homo sapiens), P14416. HEK293 TREx D2 cells, calcium flux, dopamine EC80. inhibition, % at 10 µM. actives 2% (n = 340,000); in the data active = inhibition above about 30%; inactive = below that, where a call was filed; also: 0% is about no effect
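Read-out: kinetic calcium fluorescence (1 cycle/s) in inducible HEK293 T-REx D2 cells after an EC80 dopamine addition that followed 180 s compound preincubation. Loss of the dopamine response indicates antagonism.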
D2 ag-2: HTS Assay for Allosteric Agonists of the Human D2 Dopamine Receptor: Primary Screen for Agonists; actives 0.53% (n = 340,000); D(2) dopamine receptor (Homo sapiens), P14416; HEK293 T-REx D2 cells, calcium flux agonist mode; activation, % at 2 µM;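 active = activation over 3 SD above normal in the single-dose calcium agonist read, cut at about 30% in these data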; also: 0% is about no effect
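In this primary screen, compounds producing a positive calcium signal within 180 s of addition to tetracycline-induced, force-coupled HEK293 Trex D2 cells are flagged; cells are dye-loaded with a no-wash calcium kit beforehand.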
The depositor's hits bear a star; ? = inconclusive; . = no result given.

SMILES	D2 ag-1	D2 PAM-1	D2 PAM-2	D2 antag	D2 ag-2
NC(=S)N=Nc1c(O)n(Cc2ccc(F)cc2)c2ccccc12	-1	-1	-4	19	0
COc1cc(C(CCN2CCCC2)c2c(OC)cc(OC)c3ccc(=O)oc23)cc(OC)c1OC (configuration not stated)	1	-1	-16	33*	0
CCOC(=O)C1=C(C)N=c2s/c(=C3/C(=O)Nc4ccccc43)c(=O)n2C1c1ccc(C)cc1 (configuration not stated)	-5	3	-18	-6	-1
Cc1cc(C)cc(NS(=O)(=O)c2cc(Br)cnc2N)c1	1	2	3	32*	0
Cc1ccc(C(=O)NNC(=S)NC(=O)c2ccc(Cl)cc2Cl)cc1	-2	-23	1	-1	70*
Cc1cccc(NS(=O)(=O)c2ccccc2)n1	-2	7	-2	31*	0
COc1cc(/C=C(\C#N)c2nc3ccccc3[nH]2)cc(OC)c1O	12	-2	5	9	36*
COc1ccc(Cl)cc1NC(=O)C(OC)c1ccccc1 (configuration not stated)	-3	10	-23	30*	0
CCOc1ccc(Nc2c(S(=O)(=O)c3ccccc3)cnc3ccc(CC)cc23)cc1	.	-2	.	.	1
Cc1ccc(C(=O)Sc2cccccc2=O)cc1	-7	7	-15	37*	4
CCOC(=O)/C(=C/C=C1\Sc2ccccc2N1CC)C(C)=O	-4	1	-2	1	35*
CCCCCCCNC(=O)COc1ccc2c(c1)C(=O)CC(C)(C)O2	-1	7	-13	30	0
COC(=O)c1ccc(C2C(Oc3ccccc3)C(=O)N2CCc2ccc(F)cc2)cc1 (configuration not stated)	-2	-15	2	36*	1
CN1CCc2c(sc3c2C(=O)NC(c2ccc4c(c2)OCO4)N3)C1 (configuration not stated)	-2	-21	-26	32*	0
O=C(NCCCNC(=O)c1c(F)cccc1F)c1c(F)cccc1F	-1	4	-8	-3	0
Cc1cccc(C(=O)O/N=C(\N)Cc2ccc([N+](=O)[O-])cc2)c1	?	6	148*	16	0
O=C1CCCCCC1C1(O)C(=O)Nc2ccccc21 (configuration not stated)	2	42*	-4	-4	1
ONC(=Nc1ccccc1)c1ccc(Cl)cc1	1	7	7	23	-1
CN(C)c1ccc(/C=N/NC(=O)CNC(=O)c2ccc3c(c2)OCCO3)cc1	-3	-1	-6	10	0
COc1cc2ccccc2cc1C(=O)Nc1cccc(-c2nc3cc(C)c(C)cc3o2)c1	.	2	.	.	-1
CCOC(=O)c1sc2ccccc2c1S(=O)(=O)N1CCN(c2cccc(C)c2C)CC1	.	15	.	.	-2
O=C(COc1ccccc1)OCC(=O)c1ccc(S(=O)(=O)N2CCCCC2)cc1	-9	2	-35	31*	0
Cc1cccc(N2C(S)=C(C#N)C(=O)NC2c2ccco2)c1 (configuration not stated)	0	6	-3	22	0
Cc1ccc(N2C(=O)c3cccc4c([N+](=O)[O-])ccc(c34)C2=O)c2cccnc12	-3	3	-12	19	3
CCOC(=O)N1CCN(Cc2nc3cc([N+](=O)[O-])ccc3n2CC)CC1	2	-7	3	37*	-1
SMILES	D2 ag-1	D2 PAM-1	D2 PAM-2	D2 antag	D2 ag-2
O=C(NCCCN1CCCCC1)c1ccc(CS(=O)c2ccc(F)cc2)o1 (configuration not stated)	-2	-4	-4	32*	1
CC1CCC(C(C)C)C(OC(=O)COC(=O)c2cc(O)ccc2N)C1 (configuration not stated)	?	0	93*	5	-1
COc1ccc([N+](=O)[O-])cc1NC(=O)CCCOc1ccccc1	-3	-35	-19	2	0
N#Cc1c(C(F)(F)F)cc(-c2ccccc2Cl)[nH]c1=O	2	2	5	44*	1
Cn1c2ccccc2c2ncn(CCCN3CCOCC3)c(=O)c21	-2	38*	-6	-1	0
COc1ccc(C2c3cccn3CCN2S(=O)(=O)c2ccc([N+](=O)[O-])cc2)cc1 (configuration not stated)	.	-6	.	.	2
O=[N+]([O-])c1ccc(CNc2ccc(Cl)cc2)s1	11	4	?	96*	-2
Cc1ccc(S(=O)(=O)NNC(=O)CCC(=O)Nc2ccc(C)c(C)c2)cc1	-12	10	-29	32*	1
CCOC(=O)c1cc(-c2ccccc2)n[nH]1	-1	-1	2	-15	-1
COC(=O)c1nn(-c2cccc(C)c2)c2nnc(Cc3ccccc3)c(=O)n12	5	-12	11	63*	0
C/C(=N\NC(=O)COc1ccccc1)c1ccc(O)cc1	-3	-8	-17	-18	-2
CCN(C(=O)c1c(-c2ccccc2Cl)noc1C)C1CCCCC1	-2	47*	-9	-12	-1
CCC(=O)Nc1ccc2c(c1)nc(CCN1CCCCC1)n2C	-7	-2	-17	-3	1
O=C(NCC(c1ccc2c(c1)OCO2)N1CCN(c2ccccc2)CC1)c1ccccc1 (configuration not stated)	.	-21	.	.	.
O=C(c1ccc2noc(-c3ccccc3)c2c1)N1CCN(c2ccccc2)CC1	?	-4	72*	-3	0
O=C(Nc1ccc(OC(F)(F)F)cc1)C1CC(=O)N(Cc2ccco2)C1 (configuration not stated)	-5	0	6	47*	-2
CS(=O)(=O)c1ccccc1C(=O)NC1CCCc2ccccc21 (configuration not stated)	-1	37*	-3	-6	1
Cc1ccccc1C(=O)NN1CCOCC1	1	-2	6	-7	1
O=C(Nc1ccc(F)c(F)c1)c1ccc(=O)n(Cc2ccc(F)cc2)c1	.	-2	.	.	-1
CC(C)Cc1ccc(-c2cc3nc(NCCCn4ccnc4)ccn3n2)cc1	?	.	30	.	.
COc1ccccc1OCC(=O)Nc1c(C(=O)c2ccc(F)cc2)oc2ccccc12	.	8	.	.	0
Oc1ccccc1NCC(O)Cn1ccc2ccccc21 (configuration not stated)	14	-2	58*	-11	-1

Source: PubChem BioAssay (National Center for Advancing Translational Sciences (NCATS))
